The results in this text go back to PubChem BioAssay AID720650 (Broad Institute, 2013).

Unmarked numbers belong to inactive results. Activity calls are given as the source filed them. No rule for the calls is given here.

This experiment is described as follows: Biochemical counterscreen for C difficile toxins, absence of UDPG, inhibitor dose response (AID 720650). Conditions: series mostly up to 19.5 µM; activity change, negative = inhibition: at the top concentration.
For `Cc1nc2ccccn2c1-c1ccnn1S(=O)(=O)c1ccc(F)cc1`, the “activity change, negative = inhibition” value was -14.9%.
Still for that read-out and setting: to `Cc1ccc(/C=C/c2onc(C)c2S(=O)(=O)N2CCC(C(=O)N3CCCCC3)CC2)cc1` belongs -13.5%.
Same read-out and setting: the result for `O=C(NCc1ccccc1)C1Cc2c(-c3cccc(F)c3)ccnc2O1` (centres undefined) reads -12.2%; that for `O=C(C[C@H]1CC[C@H]2[C@@H](COC[C@@H](O)CN2Cc2ccccc2)O1)NCCc1ccccc1`, -12.5%; that for `O=C(COc1cccc(C(F)(F)F)c1)N1CCN(c2ccc(O)cc2)CC1`, 10.8%.
The same measure, in the same setting: the result for `NS(=O)(=O)c1cccc(NC(=O)c2ccc(NS(=O)(=O)c3cccc([N+](=O)[O-])c3)cc2)c1` reads 20.8%.
Turning to `CC(C)NC(=O)N1CC[C@@H]2[C@H]1c1cc(-c3ccc(F)cc3)ccc1N(C)[C@H]2CO`, the AC50 is 6.96 µM (active).
For `COc1ccc(-c2nc(N)ncc2-c2ccccc2OC)c(O)c1`, the “activity change, negative = inhibition” value was -17.4%.
Consider `O=C(Nc1ccc(O)cc1)/C(=C\c1cccs1)NC(=O)c1ccccc1`, for which the AC50 was 17.1 µM (active).
Regarding `Cc1ccc2sc(NNC(=O)C3COc4ccccc4O3)nc2c1C` (centres undefined), the AC50 was 0.238 µM (active).
With `O=C(NC(=S)NNC(=O)c1ccccc1F)c1cccnc1`, the “activity change, negative = inhibition” value is 9.74%.
Still for that read-out and setting: to `Cc1ccc(C)c2sc(NC(=O)c3ccc(N4C(=O)CCC4=O)cc3)nc12` belongs -13.2%; to `Cc1cc(C)c(NS(=O)(=O)c2cccc3cccnc23)c(C)c1`, -8.44%.
As to `CCOc1cc(/C=N\n2nnnc2N)ccc1O`, the “activity change, negative = inhibition” value is -0.253%.
Take `Cc1ccn(CCC(=O)NC2CC(C)(C)Cc3c2cnn3-c2ccccc2C)n1` (centres undefined): the “activity change, negative = inhibition” value is 7.13%.
Same read-out and setting: to `O=c1[nH]c(CN2CCOCC2)nc2cc(Cl)ccc12` belongs 6.24%.
Consider `CCN(CC)CCCCN1c2ccccc2Sc2ccccc21`, for which the concentration at half-maximal activity (AC50) is 7.03 µM (active).
Take `O=C(N/C(=C\c1ccc(O)cc1)C(=O)N1CCCCC1)c1ccccc1`: the “activity change, negative = inhibition” value was -3.64%.
Take `O=C(Nc1ccc(O)cc1)/C(=C/c1ccco1)NC(=O)c1ccccc1`: the AC50 was 14.7 µM (active).
On the same count and under the same terms, to `Cc1cc(O)ccc1NC(=O)c1ccccc1` belongs 17.9 µM (active); to `CCCCn1c(N)c(N(CC)C(=O)c2cccs2)c(=O)[nH]c1=O`, over 39 µM.
For the compound `N#C/C(=C\c1ccc(N2CCOCC2)o1)C(=O)Nc1ccc(O)cc1`, the “activity change, negative = inhibition” value was 10.9%.
Same read-out and setting: the result for `COc1cc(/C=N/NC(=O)c2nnn(-c3nonc3N)c2C(C)C)ccc1O` reads 2.07%.
The same measure, in the same setting: to `Cc1ccc(S(=O)(=O)Oc2ccccc2/C=C2/SC(=O)NC2=O)cc1` belongs 8.66%.
Turning to `COCC(=O)N1CC[C@@H]2[C@@H](CO)N(C)c3ccc(-c4ccccc4)cc3[C@@H]21`, the half-maximal activity concentration (AC50) was 3.88 µM (active).
With `Cc1ccc2ccc[n+](Cc3ccccc3)c2c1`, the “activity change, negative = inhibition” value was -7.71%.
Take `CNC(=O)C1Cc2c(-c3ccccc3Oc3ccccc3)ccnc2O1` (centres undefined): the AC50 was over 39 µM.
For the compound `Cc1c(CNC(=O)c2c([N+](=O)[O-])cnn2C)cnn1C`, the “activity change, negative = inhibition” value is -1.66%.
As to `NC1=NC[C@H](Cc2ccc(O)cc2)N1CCc1cc(C(F)(F)F)cc(C(F)(F)F)c1`, the “activity change, negative = inhibition” value is -12.2%.
On the same count and under the same terms, the result for `COc1nc(C)cc(C)c1S(=O)(=O)c1ccc(Cl)cc1` reads -8.33%.
Same read-out and setting: to `O=C(NCc1cccnc1)c1cc(C2CCCCN2S(=O)(=O)c2cccc3cccnc23)on1` (centres undefined) belongs -13.3%; to `CC[C@H](C)[C@@H]1NC(=O)c2cc([N+](=O)[O-])cc(I)c2NCC[C@@H](C(N)=O)NC(=O)[C@H](CCCN=C(N)N)NC1=O`, 1.27%; to `CCc1[nH]c(=O)c(C#N)c2c1CCCC2`, -1.25%.
Take `CC(C)Sc1nnc(NC(=O)c2ccco2)s1`: the “activity change, negative = inhibition” value was -5.43%.
The same measure, in the same setting: the result for `O=C(N[C@@H](Cc1c[nH]c2ccccc12)C(=O)O)C1CCN(S(=O)(=O)c2cccs2)CC1` reads -4.14%.
As for `O=C(CSc1nc2ccccc2[nH]1)NC1CCCc2ccccc21` (centres undefined), the AC50 is over 39 µM.
On to `O=C(CC(=O)N/N=C/c1ccc(O)cc1)N/N=C/c1ccc(O)cc1`, for which the AC50 was 9.03 µM (active).
On to `CCCNC(=O)C1(C)CCCN(C(=O)c2ccccc2OC(F)(F)F)C1` (centres undefined), for which the “activity change, negative = inhibition” value was -5.78%.
For `O=C(CSc1nnc(-c2ccncc2)o1)N1CCCCCC1`, the “activity change, negative = inhibition” value was -6.56%.

The AC50 is the concentration giving half of the maximal activity seen.
